Measurements taken from the supplement of paper PMC11732987, “Enantioselective OTUD7B fragment discovery through chemoproteomics screening and high-throughput optimisation” (Communications Chemistry, 2025).
A number with no mark means an inactive call.

Columns and labels:
Test in all cases: log2 ratio of Biotin-Ahx-Ub-VS probe labelling (fragment/DMSO); higher = less target engagement (more negative = stronger competition), active = hit call of the paper (q ≤ 0.05, log2 ratio ≤ -1)
Settings in all cases: compound concentration: 200 uM; treatment time: 3 h
[1] = target: T1, OTUD6B (UniProt Q8N6M0)
T1 sequence (whole entry): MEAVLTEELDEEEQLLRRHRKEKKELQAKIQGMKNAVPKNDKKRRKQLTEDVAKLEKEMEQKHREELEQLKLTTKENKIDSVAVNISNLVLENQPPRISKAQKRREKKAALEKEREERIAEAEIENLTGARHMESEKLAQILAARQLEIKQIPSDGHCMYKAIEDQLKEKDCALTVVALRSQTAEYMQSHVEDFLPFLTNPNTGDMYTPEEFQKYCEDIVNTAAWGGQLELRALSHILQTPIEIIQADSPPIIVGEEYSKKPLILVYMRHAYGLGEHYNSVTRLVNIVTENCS
Procedure, shortened: (§1)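 Each value is an average log2 ratio of fragment to vehicle, tested by unpaired t-test. The underlying Spectronaut label-free quantities were global-median-normalised, and only proteins with ≥2 unique peptides were included. Triplicate HEK293T lysate samples (495 µg) were exposed to fragment at 200 µM or vehicle for 3 h, then to Biotin-Ahx-Ub-VS at 0.5 µM final for 1 h, before NeutrAvidin enrichment of labelled DUBs, LysC and trypsin digestion, and diaPASEF LC-MS/MS.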

[2] = target: T2, OTUD7B (UniProt Q6GQQ9)
T2 sequence (whole entry): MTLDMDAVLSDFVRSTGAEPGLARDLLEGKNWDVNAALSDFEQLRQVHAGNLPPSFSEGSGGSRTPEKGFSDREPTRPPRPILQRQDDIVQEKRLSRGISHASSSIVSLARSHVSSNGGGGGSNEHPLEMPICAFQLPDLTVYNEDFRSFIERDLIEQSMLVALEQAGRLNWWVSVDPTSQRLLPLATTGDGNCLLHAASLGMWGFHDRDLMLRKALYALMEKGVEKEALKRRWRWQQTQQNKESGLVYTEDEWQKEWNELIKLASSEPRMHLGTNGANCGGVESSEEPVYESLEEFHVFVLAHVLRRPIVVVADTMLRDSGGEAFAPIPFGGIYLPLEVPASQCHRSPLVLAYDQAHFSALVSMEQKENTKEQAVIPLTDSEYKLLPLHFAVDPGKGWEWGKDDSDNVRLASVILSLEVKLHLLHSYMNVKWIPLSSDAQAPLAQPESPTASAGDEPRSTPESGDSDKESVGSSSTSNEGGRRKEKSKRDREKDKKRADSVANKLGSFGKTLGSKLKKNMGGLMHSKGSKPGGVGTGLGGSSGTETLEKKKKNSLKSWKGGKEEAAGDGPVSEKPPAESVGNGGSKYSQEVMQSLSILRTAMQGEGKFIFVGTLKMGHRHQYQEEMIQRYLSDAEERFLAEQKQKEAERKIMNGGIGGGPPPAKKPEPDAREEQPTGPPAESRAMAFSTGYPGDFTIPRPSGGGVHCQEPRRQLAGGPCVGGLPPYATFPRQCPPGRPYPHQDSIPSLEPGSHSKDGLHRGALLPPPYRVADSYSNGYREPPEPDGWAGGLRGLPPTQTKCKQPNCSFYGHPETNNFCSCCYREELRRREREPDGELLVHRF
Procedure, shortened: as §1

[3] = target: PRPF8 (UniProt Q6P2Q9)
Procedure, shortened: as §1

[4] = target: T3, PSMD7 (UniProt P51665)
T3 sequence (whole entry): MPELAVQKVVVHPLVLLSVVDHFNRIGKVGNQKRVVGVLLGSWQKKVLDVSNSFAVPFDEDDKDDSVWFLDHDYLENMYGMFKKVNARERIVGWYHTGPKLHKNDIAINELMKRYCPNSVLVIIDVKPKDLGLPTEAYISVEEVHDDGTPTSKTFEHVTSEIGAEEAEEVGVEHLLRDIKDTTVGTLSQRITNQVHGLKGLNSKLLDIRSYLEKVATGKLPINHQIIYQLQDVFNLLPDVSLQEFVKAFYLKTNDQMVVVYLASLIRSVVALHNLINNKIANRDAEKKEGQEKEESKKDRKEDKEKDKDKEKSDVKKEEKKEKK
Procedure, shortened: as §1

[5] = target: UCHL1 (UniProt P09936)
Procedure, shortened: as §1

[6] = target: T4, UCHL3 (UniProt P15374)
T4 sequence (whole entry): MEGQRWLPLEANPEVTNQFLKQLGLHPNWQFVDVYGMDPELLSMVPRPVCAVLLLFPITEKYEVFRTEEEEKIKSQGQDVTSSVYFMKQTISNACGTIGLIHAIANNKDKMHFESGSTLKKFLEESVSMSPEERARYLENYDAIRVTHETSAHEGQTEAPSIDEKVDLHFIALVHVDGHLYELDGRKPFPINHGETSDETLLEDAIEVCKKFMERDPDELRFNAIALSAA
Procedure, shortened: as §1

[7] = target: T5, UCHL5 (UniProt Q9Y5K5)
T5 sequence (whole entry): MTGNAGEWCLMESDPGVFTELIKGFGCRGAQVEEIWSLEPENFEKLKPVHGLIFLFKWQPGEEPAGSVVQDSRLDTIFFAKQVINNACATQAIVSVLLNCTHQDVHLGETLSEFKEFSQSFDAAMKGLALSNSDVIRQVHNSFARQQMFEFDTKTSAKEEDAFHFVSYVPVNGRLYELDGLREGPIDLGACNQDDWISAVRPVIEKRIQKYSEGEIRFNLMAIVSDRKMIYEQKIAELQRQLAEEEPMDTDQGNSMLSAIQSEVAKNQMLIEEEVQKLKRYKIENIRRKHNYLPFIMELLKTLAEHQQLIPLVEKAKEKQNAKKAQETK
Procedure, shortened: as §1

[8] = target: USP10 (UniProt Q14694)
Procedure, shortened: as §1

[9] = target: T6, USP15 (UniProt Q9Y4E8)
T6 sequence (whole entry): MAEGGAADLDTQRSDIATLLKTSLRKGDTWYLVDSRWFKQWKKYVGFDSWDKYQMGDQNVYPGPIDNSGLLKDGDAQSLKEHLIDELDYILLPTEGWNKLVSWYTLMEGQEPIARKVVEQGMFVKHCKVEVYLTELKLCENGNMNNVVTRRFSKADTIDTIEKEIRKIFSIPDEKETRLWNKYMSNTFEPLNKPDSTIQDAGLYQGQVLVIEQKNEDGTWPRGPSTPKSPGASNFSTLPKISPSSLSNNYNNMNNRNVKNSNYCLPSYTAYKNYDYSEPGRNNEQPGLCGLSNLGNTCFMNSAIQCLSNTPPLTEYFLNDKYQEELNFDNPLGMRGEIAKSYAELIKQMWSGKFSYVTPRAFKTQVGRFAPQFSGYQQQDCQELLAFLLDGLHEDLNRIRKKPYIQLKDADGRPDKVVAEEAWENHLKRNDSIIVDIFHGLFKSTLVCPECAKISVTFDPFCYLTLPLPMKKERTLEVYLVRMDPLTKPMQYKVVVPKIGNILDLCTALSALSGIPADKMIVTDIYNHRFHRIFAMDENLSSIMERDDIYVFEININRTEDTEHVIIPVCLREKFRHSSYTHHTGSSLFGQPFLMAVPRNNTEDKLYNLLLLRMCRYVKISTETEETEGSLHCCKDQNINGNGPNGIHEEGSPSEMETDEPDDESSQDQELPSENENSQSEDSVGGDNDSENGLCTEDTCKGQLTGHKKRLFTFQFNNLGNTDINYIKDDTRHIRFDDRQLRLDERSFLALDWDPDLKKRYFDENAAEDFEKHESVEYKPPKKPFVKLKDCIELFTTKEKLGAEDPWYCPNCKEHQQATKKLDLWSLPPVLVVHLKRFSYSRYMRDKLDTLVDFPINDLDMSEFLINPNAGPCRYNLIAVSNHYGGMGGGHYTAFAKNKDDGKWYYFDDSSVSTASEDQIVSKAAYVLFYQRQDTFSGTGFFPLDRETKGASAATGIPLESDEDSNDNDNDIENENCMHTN
Procedure, shortened: as §1

[10] = target: USP16 (UniProt Q9Y5T5)
Procedure, shortened: as §1

Chain of UCHL1 (P09936 whole entry, looked up): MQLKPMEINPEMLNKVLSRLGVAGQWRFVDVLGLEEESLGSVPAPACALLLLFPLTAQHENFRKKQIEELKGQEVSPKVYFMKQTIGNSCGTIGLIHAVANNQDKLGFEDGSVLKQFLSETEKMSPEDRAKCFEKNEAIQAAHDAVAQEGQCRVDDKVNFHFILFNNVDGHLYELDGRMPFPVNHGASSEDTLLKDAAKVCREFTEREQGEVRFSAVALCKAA
Chain of USP10 (Q14694 whole entry): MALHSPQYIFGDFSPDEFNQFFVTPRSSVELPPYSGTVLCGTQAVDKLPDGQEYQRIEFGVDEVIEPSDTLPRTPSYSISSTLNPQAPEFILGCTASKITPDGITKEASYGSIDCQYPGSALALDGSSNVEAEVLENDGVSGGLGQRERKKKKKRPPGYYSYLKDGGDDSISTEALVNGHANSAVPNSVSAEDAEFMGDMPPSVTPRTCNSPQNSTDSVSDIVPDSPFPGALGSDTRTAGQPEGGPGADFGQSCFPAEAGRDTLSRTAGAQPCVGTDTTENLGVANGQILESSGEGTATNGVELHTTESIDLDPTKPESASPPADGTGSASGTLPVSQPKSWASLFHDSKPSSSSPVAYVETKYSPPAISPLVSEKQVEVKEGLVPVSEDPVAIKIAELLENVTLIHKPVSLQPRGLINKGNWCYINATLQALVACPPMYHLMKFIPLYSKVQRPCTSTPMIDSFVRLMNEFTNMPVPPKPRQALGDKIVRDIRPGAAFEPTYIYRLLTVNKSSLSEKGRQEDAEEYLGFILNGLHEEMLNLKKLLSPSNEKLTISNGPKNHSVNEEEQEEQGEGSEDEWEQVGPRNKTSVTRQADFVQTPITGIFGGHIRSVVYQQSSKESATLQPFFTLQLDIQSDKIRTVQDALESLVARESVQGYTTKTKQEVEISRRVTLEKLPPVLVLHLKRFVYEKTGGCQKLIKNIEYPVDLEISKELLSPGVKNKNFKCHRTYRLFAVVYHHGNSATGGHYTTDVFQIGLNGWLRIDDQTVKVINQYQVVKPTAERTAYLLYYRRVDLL
Chain of USP16 (Q9Y5T5 whole entry, looked up): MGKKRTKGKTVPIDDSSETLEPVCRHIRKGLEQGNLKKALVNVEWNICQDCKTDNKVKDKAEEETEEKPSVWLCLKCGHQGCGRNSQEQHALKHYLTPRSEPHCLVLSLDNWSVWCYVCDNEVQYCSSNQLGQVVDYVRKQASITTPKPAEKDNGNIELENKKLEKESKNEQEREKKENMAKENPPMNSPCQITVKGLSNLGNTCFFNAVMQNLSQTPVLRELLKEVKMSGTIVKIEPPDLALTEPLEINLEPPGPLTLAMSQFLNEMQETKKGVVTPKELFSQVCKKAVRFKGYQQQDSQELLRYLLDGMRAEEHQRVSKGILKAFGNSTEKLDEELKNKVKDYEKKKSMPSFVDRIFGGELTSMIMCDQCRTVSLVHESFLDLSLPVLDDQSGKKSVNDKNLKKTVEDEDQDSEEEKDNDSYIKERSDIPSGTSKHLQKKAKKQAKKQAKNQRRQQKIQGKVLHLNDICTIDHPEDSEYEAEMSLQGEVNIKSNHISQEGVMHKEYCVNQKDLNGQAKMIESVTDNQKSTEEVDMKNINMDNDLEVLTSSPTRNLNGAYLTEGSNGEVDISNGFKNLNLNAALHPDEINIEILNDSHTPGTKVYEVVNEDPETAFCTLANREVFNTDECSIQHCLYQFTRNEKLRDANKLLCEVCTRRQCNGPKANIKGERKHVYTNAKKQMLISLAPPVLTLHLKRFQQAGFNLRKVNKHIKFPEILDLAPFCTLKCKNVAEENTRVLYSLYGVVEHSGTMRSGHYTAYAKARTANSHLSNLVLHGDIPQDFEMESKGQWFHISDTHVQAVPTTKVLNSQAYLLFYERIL

## CS(=O)(=O)N1CCCN(C(=O)CCl)CC1
[1]
  log2 ratio of Biotin-Ahx-Ub-VS probe labelling: -0.512
[2]
  log2 ratio of Biotin-Ahx-Ub-VS probe labelling: -0.631
[3]
  log2 ratio of Biotin-Ahx-Ub-VS probe labelling: -0.104
[4]
  log2 ratio of Biotin-Ahx-Ub-VS probe labelling: -0.148
[5]
  log2 ratio of Biotin-Ahx-Ub-VS probe labelling: -1.95 (active)
[6]
  log2 ratio of Biotin-Ahx-Ub-VS probe labelling: 0.112
[7]
  log2 ratio of Biotin-Ahx-Ub-VS probe labelling: -0.235
[8]
  log2 ratio of Biotin-Ahx-Ub-VS probe labelling: -0.0225
[9]
  log2 ratio of Biotin-Ahx-Ub-VS probe labelling: -0.193
[10]
  log2 ratio of Biotin-Ahx-Ub-VS probe labelling: 0.245
